Test results published in PubChem BioAssay (NCATS).
Results filed as inconclusive are left out. The source made the active and inactive calls. Unless noted, calls follow the shape of the dose curve; as a rule, active = well fitted curve in the direction sought with a large enough effect; inconclusive = small, poorly fitted or top-dose-only effect, or another doubt; inactive = no such curve, though single readings can be large; an effect the other way counts as inactive or inconclusive.

Tests used:
[1] = Viability counterscreen for agonist of constitutive androstane receptor (CAR) against the NCATS DSHEA and TCM libraries (AID 1794838);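 also: HepG2 cells with CYP2B6 reporter and hCAR plus 0.75 µM PK11195 antagonist; 0% is about no effect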
Summary of the method: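 HepG2-CYP2B6-hCAR cells (2,500/well) attached 5 h, then got compounds plus 0.75 uM PK11195 final. After 24 h at 37C, viability read by CellTiter-Fluor fluorescence (Ex/Em 405/540 nm).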

[2] = HepG2 viability counterscreen (readout 2: ATP content) against the NCATS DSHEA and TCM libraries (AID 1794840);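 also: HepG2 cells exposed to substances for about 24 h; 0% is about no effect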
Summary of the method: (§1)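 HepG2 cells (1,000 cells/well) attached ~4 h, then treated ~24 h at 37C with substances. Protease activity read by GF-AFC (25 uM final, 30 min, Ex/Em 380/510 nm); ATP content then by CellTiter-Glo luminescence.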

[3] = HepG2 viability counterscreen (readout 1: protease activity) against the NCATS DSHEA and TCM libraries (AID 1794841);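 also: cells exposed to compounds for about 24 h before the protease read; 0% is about no effect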
Summary of the method: as §1

[4] = target: Cytochrome P450 3A4 (Homo sapiens) (UniProt P08684); assay: qHTS for inhibitors of CYP3A4 against the NCATS DSHEA and TCM libraries (AID 1919971); conditions: recombinant CYP3A4 enzyme activity, luminescence qHTS; also: potency is read from the fitted curve at half-maximal effect
Summary of the method: (§2)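 Light output from converted D-luciferin reports remaining CYP activity. Compounds preincubate with enzyme and substrate for 15 min; NADPH regeneration (1x final) runs the reaction for 30-45 min.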

[5] = target: Cytochrome P450 2D6 (Homo sapiens) (UniProt P10635); assay: qHTS for inhibitors of CYP2D6 against the NCATS DSHEA and TCM libraries (AID 1919972); also: potency is read from the fitted curve at half-maximal effect
Summary of the method: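 Steps: enzyme plus luciferin substrate dispensed; test substances pinned; 15 min RT; 1x NADPH regenerating solution added, 30–45 min RT protected from light; detection reagent, 30 min RT; luminescence measured. Minus-enzyme wells as background.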

[6] = target: Cytochrome P450 2C9 (Homo sapiens) (UniProt P11712); assay: qHTS for inhibitors of CYP2C9 against the NCATS DSHEA and TCM libraries (AID 1919973); also: potency is read from the fitted curve at half-maximal effect
Summary of the method: as §2

[7] = target: Cytochrome P450 2C19 (Homo sapiens) (UniProt P33261); assay: qHTS for inhibitors of CYP2C19 against the NCATS DSHEA and TCM libraries (AID 1919974); conditions: CYP2C19 enzyme inhibition, luminescence qHTS;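 also: luminescence from luciferin released by CYP2C19 oxidation of a pro-luciferin substrate; potency is read from the fitted curve at half-maximal effect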
Summary of the method: as §2

[8] = KB-3-1 P-gp reporter qHTS against the NCATS DSHEA and TCM libraries (AID 1919975); also: 0% is about no effect
Summary of the method: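 Parental KB-3-1 human cervical adenocarcinoma cells (500 cells/well, DMEM + 10% FBS) were treated with substances for ~72 h at 37C; viability was read by CellTiter-Glo luminescence.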

[9] = target: Cytochrome P450 1A2 (Homo sapiens) (UniProt P05177); assay: qHTS for inhibitors of CYPIA2 against the NCATS DSHEA and TCM libraries (AID 1919976); conditions: recombinant CYP1A2 enzyme activity, luminescence; also: potency is read from the fitted curve at half-maximal effect
Summary of the method: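 In this quantitative HTS, inhibition of recombinant human CYP1A2 was measured as loss of luciferin-derived luminescence. Turnover ran 30-45 min at RT after NADPH regeneration solution was added.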

[10] = qHTS Counterscreen for compound interference against the NCATS DSHEA and TCM libraries (AID 1919978); conditions: firefly luciferase detection reagent interference, luminescence; also: % of control where 0% means no effect
Summary of the method: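 D-luciferin (1 uM final) or 100 mM potassium phosphate buffer alone was preincubated 15 min at RT with compounds (19.5 nM to 39.8 uM final). Luciferin detection reagent was then added and luminescence read after 30 min at RT.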

[11] = Dual reporter qHTS for agonist of Pregnane X Receptor (hPXR) against the NCATS DSHEA and TCM libraries: Fluorescence readout (AID 1920058); also: 0% is about no effect
Summary of the method: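 Measures viability of the PXR reporter HepG2 line by protease-substrate fluorescence (405/540 nm), taken 1 h after CellTiter-Fluor addition. Substances are tested as concentration series over a ~24 h exposure, with rifampicin as agonist control.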

[12] = target: Nuclear receptor subfamily 1 group I member 2 (Homo sapiens) (UniProt O75469); assay: Dual reporter qHTS for agonist of Pregnane X Receptor (hPXR) against the NCATS DSHEA and TCM libraries: Luminescence readout (AID 1920059); also: 0% is about no effect
Summary of the method: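 hPXR-LucHepG2 cells in phenol red-free DMEM with 5% charcoal-stripped FBS, 2000 cells/well, attached 5 h, then exposed 24 h at 37C to compounds; rifampicin as positive agonist control (2.8 nM–92 uM). Luciferase luminescence read.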

[13] = Dual reporter qHTS for antagonist of Pregnane X Receptor (hPXR) against the NCATS DSHEA and TCM libraries: Fluorescence Readout (AID 1920061); also: 0% is about no effect
Summary of the method: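 Rifampicin-stimulated (2 uM final) hPXR-luciferase HepG2 cells were treated for 24 h with DSNP/TCM substances. Viability came from CellTiter-Fluor fluorescence, reporter activity from ONE-Glo luminescence.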

[14] = qHTS to identify inhibitors of the type 1 interferon - major histocompatibility complex class I in skeletal muscle: primary screen against the NCATS Mechanism Interrogation Plate v5.0 (MIPE) Libary (AID 1347411);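 also: plate controls were vehicle for no effect and reference inhibitor for full effect; nearly all actives have a fitted effect of over 65% in size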
Summary of the method: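 Cells were genome-edited human myoblasts carrying a HiBit tag on endogenous HLA-B. They were treated with IFN-beta (4.0 ng/ml) and titrated compounds (top 46 uM) for 24 hrs before lytic HiBiT detection.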

[15] = target: Lysosomal acid glucosylceramidase (Homo sapiens) (UniProt P04062); assay: Glucocerebrosidase-p2 (AID 348; in the data active = potency below about 10 µM; also: potency is read from the fitted curve at half-maximal effect); conditions: purified GBA, blue fluorogenic substrate, 40 min
Summary of the method: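 Compounds titrated from 0.6 nM upwards against 0.2 nM enzyme in pH 5.9 citric acid/KH2PO4, taurocholate, tween-20; blue fluorogenic substrate 80 uM, 40 min room temperature, stopped and read Ex 365/Em 440 for AC50.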

[16] = AP1 Signaling Pathway (AID 357; active = well fitted curve in either direction with a large enough effect, not every such curve was filed as active; also: % is scaled to controls: 0 for no effect and ±100 for the full control effect); conditions: ME-180 (cervical carcinoma) AP-1-bla reporter, EGF-induced, beta-lactamase ratio, 5 h; at 7.69 µM (top of the series) unless noted
Summary of the method: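 AP-1-bla ME-180 cells with beta-lactamase reporter under AP-1 response element, stimulated with EC50 EGF; compounds titrated, 5 hours at 37 degrees Celsius. CCF4 read at 460/530 nm ratio; positive and negative modulators judged by AC50.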

[17] = target: Rap guanine nucleotide exchange factor 3 (Homo sapiens) (UniProt O95398); assay: Confirmatory qHTS for agonist of cAMP-regulated guanine nucleotide exchange factor 3 (EPAC1) (AID 1645881);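 also: EPAC1 catalysed release of BODIPY-GDP from Rap1B seen as fluorescence loss; 100% = effect of cAMP agonist control; nearly all actives have a fitted effect of over 75% in size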
[18] = target: Rap guanine nucleotide exchange factor 4 (Homo sapiens) (UniProt Q8WZA2); assay: Confirmatory qHTS for agonist of cAMP-regulated guanine nucleotide exchange factor 4 (EPAC2) (AID 1645884);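 also: nucleotide exchange releases bodipy-GDP from Rap1 and this lowers its fluorescence; % is scaled to controls: 0 for no effect and ±100 for the full control effect; nearly all actives have a fitted effect of over 65% in size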
[19] = target: Rap guanine nucleotide exchange factor 4 (Homo sapiens) (UniProt Q8WZA2); assay: Confirmatory qHTS for antagonist of cAMP-regulated guanine nucleotide exchange factor 4 (EPAC2) (AID 1645885); also: % is scaled to controls: 0 for no effect and ±100 for the full control effect; nearly all actives have a fitted effect of over 25% in size
[20] = target: Glutathione peroxidase 1 (Homo sapiens) (UniProt P07203); assay: Primary qHTS Assay for Inhibitors of Recombinant Selenoprotein Glutathione Peroxidase 1 (GPX1) (AID 1845191); also: nearly all actives have a fitted effect of over 65% in size
Summary of the method: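 Recombinant GPX1 (10 nM final) was preincubated with compound for 30 min at room temperature, then reacted with 1 mM GSH, 0.5 mM CHP, 0.5 mM NADPH and 100 nM glutathione reductase; NADPH fluorescence (340/450 nm) was read at 0 and 15 min.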

Chain of Glutathione peroxidase 1 (Homo sapiens) (P07203 whole entry, looked up): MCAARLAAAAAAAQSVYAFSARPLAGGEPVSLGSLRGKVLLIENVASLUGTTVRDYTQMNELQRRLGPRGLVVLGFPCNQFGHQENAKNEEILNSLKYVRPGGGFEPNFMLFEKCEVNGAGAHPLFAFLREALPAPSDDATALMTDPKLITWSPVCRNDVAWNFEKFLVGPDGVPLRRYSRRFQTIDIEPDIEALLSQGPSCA
Chain of Rap guanine nucleotide exchange factor 4 (Homo sapiens) (Q8WZA2 whole entry, looked up): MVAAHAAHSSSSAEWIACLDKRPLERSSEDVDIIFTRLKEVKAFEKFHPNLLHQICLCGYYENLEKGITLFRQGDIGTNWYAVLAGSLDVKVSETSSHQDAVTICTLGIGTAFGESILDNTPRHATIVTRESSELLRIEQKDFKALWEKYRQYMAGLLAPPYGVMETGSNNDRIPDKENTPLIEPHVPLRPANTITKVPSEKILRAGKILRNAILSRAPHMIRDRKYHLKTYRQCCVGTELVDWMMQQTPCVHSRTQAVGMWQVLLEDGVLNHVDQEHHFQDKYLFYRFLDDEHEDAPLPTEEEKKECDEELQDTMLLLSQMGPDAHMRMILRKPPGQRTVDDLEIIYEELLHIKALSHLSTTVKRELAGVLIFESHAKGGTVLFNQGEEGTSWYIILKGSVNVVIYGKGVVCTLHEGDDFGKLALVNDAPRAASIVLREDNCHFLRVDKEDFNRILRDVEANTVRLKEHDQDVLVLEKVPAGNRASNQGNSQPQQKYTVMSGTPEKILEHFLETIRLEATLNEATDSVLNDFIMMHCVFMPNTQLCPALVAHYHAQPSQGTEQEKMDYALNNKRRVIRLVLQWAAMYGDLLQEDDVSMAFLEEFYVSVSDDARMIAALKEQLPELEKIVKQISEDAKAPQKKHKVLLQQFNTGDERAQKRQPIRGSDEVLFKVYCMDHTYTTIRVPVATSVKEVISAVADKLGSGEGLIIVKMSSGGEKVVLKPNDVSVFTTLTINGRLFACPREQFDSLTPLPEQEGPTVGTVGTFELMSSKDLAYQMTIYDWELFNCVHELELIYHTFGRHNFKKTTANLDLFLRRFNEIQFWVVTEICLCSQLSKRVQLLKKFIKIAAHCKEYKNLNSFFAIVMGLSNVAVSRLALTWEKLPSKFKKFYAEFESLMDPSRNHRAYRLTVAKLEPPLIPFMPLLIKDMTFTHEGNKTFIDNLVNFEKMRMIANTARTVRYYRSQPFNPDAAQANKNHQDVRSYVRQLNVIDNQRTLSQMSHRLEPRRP
Chain of Cytochrome P450 2C19 (Homo sapiens) (P33261 whole entry, looked up): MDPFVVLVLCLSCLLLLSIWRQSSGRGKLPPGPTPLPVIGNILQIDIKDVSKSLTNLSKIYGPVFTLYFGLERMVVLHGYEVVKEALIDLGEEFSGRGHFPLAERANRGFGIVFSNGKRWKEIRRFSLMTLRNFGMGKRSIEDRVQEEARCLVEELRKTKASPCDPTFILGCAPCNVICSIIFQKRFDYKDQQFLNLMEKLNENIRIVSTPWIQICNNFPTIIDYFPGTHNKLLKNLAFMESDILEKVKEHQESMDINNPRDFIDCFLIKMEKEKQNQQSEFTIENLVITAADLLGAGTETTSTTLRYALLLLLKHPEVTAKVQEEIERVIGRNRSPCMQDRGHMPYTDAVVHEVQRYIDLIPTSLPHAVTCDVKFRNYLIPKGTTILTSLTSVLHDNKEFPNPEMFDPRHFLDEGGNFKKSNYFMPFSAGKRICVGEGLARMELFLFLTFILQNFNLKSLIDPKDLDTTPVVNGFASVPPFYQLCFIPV
Chain of Cytochrome P450 2C9 (Homo sapiens) (P11712 whole entry, looked up): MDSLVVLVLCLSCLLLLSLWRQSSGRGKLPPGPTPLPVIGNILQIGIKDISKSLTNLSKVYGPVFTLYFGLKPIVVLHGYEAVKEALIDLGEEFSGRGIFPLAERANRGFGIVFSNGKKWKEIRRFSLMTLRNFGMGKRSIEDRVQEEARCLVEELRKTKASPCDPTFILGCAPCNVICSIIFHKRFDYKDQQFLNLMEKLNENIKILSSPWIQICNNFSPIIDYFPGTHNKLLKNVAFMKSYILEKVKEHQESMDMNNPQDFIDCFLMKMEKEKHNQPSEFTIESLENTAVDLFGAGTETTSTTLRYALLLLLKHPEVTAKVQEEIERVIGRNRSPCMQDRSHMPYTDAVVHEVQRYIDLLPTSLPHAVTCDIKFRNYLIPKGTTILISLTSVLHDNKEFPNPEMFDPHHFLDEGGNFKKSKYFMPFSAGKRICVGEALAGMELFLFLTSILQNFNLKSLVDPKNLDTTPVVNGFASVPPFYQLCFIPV
Chain of Nuclear receptor subfamily 1 group I member 2 (Homo sapiens) (O75469 whole entry, looked up): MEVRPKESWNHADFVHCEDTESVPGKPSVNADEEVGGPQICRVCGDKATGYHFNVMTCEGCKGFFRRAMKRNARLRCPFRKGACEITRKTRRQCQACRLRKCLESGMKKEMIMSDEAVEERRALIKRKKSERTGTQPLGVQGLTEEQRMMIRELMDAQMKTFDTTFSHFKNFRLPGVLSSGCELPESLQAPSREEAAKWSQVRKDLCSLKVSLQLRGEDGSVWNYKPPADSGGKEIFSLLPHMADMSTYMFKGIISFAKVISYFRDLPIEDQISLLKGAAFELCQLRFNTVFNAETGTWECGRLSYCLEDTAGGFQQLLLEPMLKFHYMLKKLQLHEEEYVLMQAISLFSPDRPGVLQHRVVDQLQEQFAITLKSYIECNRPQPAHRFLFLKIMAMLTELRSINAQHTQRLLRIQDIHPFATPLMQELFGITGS
Chain of Cytochrome P450 1A2 (Homo sapiens) (P05177 whole entry, looked up): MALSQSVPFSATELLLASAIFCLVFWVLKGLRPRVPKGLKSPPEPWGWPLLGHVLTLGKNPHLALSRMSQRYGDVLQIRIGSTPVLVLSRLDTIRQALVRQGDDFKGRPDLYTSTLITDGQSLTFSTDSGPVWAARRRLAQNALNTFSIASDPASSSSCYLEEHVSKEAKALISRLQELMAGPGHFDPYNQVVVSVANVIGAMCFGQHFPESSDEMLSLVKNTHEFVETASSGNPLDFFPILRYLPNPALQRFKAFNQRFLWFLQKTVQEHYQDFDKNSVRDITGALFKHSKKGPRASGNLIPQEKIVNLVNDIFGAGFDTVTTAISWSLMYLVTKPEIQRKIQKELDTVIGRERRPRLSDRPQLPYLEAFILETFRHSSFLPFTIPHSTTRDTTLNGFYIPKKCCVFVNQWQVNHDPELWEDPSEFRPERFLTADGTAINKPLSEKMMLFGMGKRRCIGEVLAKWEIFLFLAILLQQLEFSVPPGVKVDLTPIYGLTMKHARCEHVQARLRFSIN
Chain of Cytochrome P450 3A4 (Homo sapiens) (P08684 whole entry, looked up): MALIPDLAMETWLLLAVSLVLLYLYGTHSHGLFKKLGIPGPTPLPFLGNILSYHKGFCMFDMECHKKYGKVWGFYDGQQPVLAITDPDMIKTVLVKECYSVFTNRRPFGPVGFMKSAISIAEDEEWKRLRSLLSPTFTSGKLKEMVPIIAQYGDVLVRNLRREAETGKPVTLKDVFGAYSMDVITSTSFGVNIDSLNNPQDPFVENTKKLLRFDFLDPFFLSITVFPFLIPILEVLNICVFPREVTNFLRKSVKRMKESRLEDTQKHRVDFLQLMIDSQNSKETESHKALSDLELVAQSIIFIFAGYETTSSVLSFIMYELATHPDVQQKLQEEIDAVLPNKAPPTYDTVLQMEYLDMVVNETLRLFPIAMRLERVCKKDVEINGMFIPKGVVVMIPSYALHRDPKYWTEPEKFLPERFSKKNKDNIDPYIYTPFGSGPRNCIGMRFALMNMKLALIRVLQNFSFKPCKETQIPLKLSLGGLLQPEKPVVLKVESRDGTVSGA
Chain of Rap guanine nucleotide exchange factor 3 (Homo sapiens) (O95398 whole entry, looked up): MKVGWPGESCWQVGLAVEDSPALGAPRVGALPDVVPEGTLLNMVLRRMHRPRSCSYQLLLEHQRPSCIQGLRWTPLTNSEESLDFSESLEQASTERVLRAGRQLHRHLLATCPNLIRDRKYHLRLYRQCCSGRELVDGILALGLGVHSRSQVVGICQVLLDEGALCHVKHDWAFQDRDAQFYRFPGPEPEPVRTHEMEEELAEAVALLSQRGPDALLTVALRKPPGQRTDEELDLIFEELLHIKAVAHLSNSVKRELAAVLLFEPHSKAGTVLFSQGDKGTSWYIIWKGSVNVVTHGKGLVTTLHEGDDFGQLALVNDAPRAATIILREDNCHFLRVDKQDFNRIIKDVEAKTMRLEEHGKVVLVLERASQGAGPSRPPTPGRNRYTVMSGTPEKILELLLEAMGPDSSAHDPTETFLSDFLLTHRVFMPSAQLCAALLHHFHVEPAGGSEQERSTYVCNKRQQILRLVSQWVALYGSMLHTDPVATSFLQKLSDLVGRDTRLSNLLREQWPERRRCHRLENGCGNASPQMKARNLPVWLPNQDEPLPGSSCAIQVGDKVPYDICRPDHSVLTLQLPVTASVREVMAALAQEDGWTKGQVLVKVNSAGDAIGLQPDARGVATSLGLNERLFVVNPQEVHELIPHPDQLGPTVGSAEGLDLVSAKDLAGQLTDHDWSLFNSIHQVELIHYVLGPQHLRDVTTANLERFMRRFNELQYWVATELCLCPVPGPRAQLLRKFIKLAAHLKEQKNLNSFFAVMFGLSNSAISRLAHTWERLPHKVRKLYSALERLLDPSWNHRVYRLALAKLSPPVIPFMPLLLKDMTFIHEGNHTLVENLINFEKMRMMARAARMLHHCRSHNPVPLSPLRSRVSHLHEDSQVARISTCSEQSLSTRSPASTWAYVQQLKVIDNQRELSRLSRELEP

O=C(OC[C@H]1O[C@@H](OC(=O)c2cc(O)c(O)c(O)c2)[C@H](OC(=O)c2cc(O)c(O)c(O)c2)[C@@H](OC(=O)c2cc(O)c(O)c(O)c2)[C@@H]1OC(=O)c1cc(O)c(O)c(O)c1)c1cc(O)c(O)c(O)c1
active: Potency [4] 7.08 µM | Potency [5] 14.1 µM | Potency [6] 6.31 µM | Potency [7] 3.98 µM | Potency [9] 3.55 µM
inactive: outcome [1] | outcome [2] | outcome [3] | outcome [8] | max response [10] 0.413% | outcome [11] | outcome [12] | outcome [13]

CC1c2cccc(O)c2C(O)=C2C(=O)C3(O)C(O)=C(C(N)=O)C(=O)C(N(C)C)C3C(O)C21 (stereo unspecified)
inactive: Potency [14]

CC(C)=CCc1c2c(c3occ(-c4ccc(O)c(O)c4)c(=O)c3c1O)C=CC(C)(C)O2
inactive: Potency [15] > 11.4 µM | activity change, negative = inhibition [16] -0.16% | outcome [17] | outcome [18] | Potency [19]

COc1cc(C(=O)O)ccc1NC(=O)[C@@H]1N[C@@H](CC(C)(C)C)[C@](C#N)(c2ccc(Cl)cc2F)[C@H]1c1cccc(Cl)c1F
inactive: Potency [20]

CN(C)c1cc(NC(=O)CNC(C)(C)C)c(O)c2c1C[C@H]1C[C@H]3[C@H](N(C)C)C(=O)C(C(N)=O)=C(O)[C@]3(O)C(=O)C1=C2O
inactive: Potency [20]
